These results are taken from PubChem BioAssay.

Structures are written as SMILES. Values without a mark were called inactive. The source made the active and inactive calls.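 The calls were made as follows: active = inhibition of the reporter signal at or above 50%; inactive = inhibition below 50%.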

A short description of the test: inhibitors of poly I:C-induced TLR3 signaling, primary screen, cell-based, poly I:C stimulus, luciferase, 10K MLSCN set (AID 602277). The settings on record: HEK293-TLR3 RL24 IRF3 luciferase reporter, at 10 µM, stronger effect = higher value. On the technique in general: A reporter such as luciferase makes a cellular process visible.
A word on the inhibition: it is the relative decrease from the control value, in per cent. For `Cc1ccc(N(C(C)C(=O)Nc2ccc(S(=O)(=O)N3CCOCC3)cc2)S(C)(=O)=O)cc1` (stereo not given), the inhibition is 10.8%.

As to `c1ccc(N2CCN(Cc3cn4cccnc4n3)CC2)cc1`, the inhibition is 18.5%. In the case of `Oc1ccc(N2CCN(C(c3ccncc3)c3nnnn3C3CCCC3)CC2)cc1` (stereo not given), the inhibition is 26.3%. For the compound `COC(=O)[C@H](C)NC(=O)Nc1cccc(C(F)(F)F)c1`, the inhibition was -5.94%.

`CCCCNC(=O)c1nc2ncc(Br)cn2n1`: the inhibition is 22.4%. To `CCN1CCN(C(c2cccs2)C(C)NC(=O)c2ccccc2)CC1` (stereo not given) belongs 39.8%; to `COc1ccc(C2C(C#N)=C(N)Oc3cc4c(cc32)OCO4)cc1` (stereo not given), 59.4% (active).

Regarding `CCn1c(=O)c(C(=O)NCc2ccc(OC)cc2)c(O)c2ccccc21`, the inhibition was 16.2%.

Take `CCOC(=O)c1ccccc1NC(=O)c1ccc2c(=O)n3c(nc2c1)CCCCC3`: the inhibition was 32.9%. Regarding `CN(CCc1ccccn1)c1ncnc2[nH]ncc12`, the inhibition is -53.4%. For the compound `CN(C(=O)c1cc2sccc2n1C)C1CCCCC1`, the inhibition was -93.3%.

In the case of `COc1ccc(-n2c(SCC(=O)N3CCCCC3C)nnc2-c2cccnc2)cc1` (stereo not given), the inhibition is 9.8%. To `CCn1nnc(NC(=O)c2ccccc2Br)n1` belongs -39.6%; to `CC(=O)N1CCN(c2ccc(S(=O)(=O)N3CCCCC3)cn2)CC1`, 8.53%. To `CC1CCN(C(=O)CSCC(=O)Nc2nc(-c3cccs3)cs2)CC1` belongs -0.513%; to `Cn1cnc2c1c(=O)n(Cc1cccc(Br)c1)c(=O)n2C`, 14.4%; to `O=C(NC1CCCCC1)C1CCCN1C(=O)NCc1ccccc1` (stereo not given), 10.2%. To `CCOC(=O)c1ccc(NC(=O)COc2ccc(-n3cnnn3)cc2)cc1` belongs 11.4%. For `Cc1cc(C)c2c(=O)n(CC(=O)NCCCN3CCOCC3)sc2n1`, the inhibition was 40.4%. For `Cc1cccc2sc(NC(=O)CN(C)S(=O)(=O)c3cccs3)nc12`, the inhibition was -8.61%. Under `CCCc1nc(NCc2ccncc2)c2nnn(Cc3ccccc3F)c2n1` stands 19.1%. To `O=S1(=O)CCC(NS(=O)(=O)/C=C/c2ccccc2)C1` (stereo not given) belongs 14.6%. To `O=C(NCC1CCCO1)C1CCCN(S(=O)(=O)c2cccc3nsnc23)C1` (stereo not given) belongs -1.36%; to `COc1ccccc1NC(=O)N(C1CCCC1)C1CCN(C(C)=O)CC1`, 34.4%. Regarding `O=C1NC(Cc2c[nH]c3ccccc23)C(=O)N1CCOc1ccccc1` (stereo not given), the inhibition is 19.7%.

For the compound `COC(=O)C(C)Sc1nnc2n(-c3cccc(C)c3)c(=O)c3c4c(sc3n12)CCCC4` (stereo not given), the inhibition is -7.85%. To `COc1ccc2[nH]c(=O)c(CN(CC3CCCO3)C(=O)Nc3ccc(F)cc3)cc2c1` (stereo not given) belongs -13.3%. To `Cc1nc2ccccc2c2oc(C(=O)NCC3COc4ccccc4O3)cc12` (stereo not given) belongs -3.35%.

With `CCN(Cc1cc2ccccc2[nH]c1=O)S(=O)(=O)c1ccccc1`, the inhibition is 5.79%. Consider `CC(=O)NC(=O)NC1CSCC1OC(C)=O` (stereo not given), for which the inhibition was 12%. Take `COc1ccc(S(=O)(=O)NCC(c2cccnc2)N2CCN(c3ccc(F)cc3)CC2)cc1C` (stereo not given): the inhibition was 27.2%. Under `COCCn1c(CN2CCN(c3cccc(Cl)c3)CC2)nc2c1c(=O)n(C)c(=O)n2C` stands 15.3%; under `CC1(C)CC(CCNC(=O)c2ccco2)CC(C)(C)N1`, 12.3%. Under `O=C1c2ccccc2C(=O)N1C/C=C/c1ccccc1` stands 25.4%; under `CCn1c(SCc2cccc(C(F)(F)F)c2)nnc1-c1ccco1`, 3.48%; under `c1ccc(-c2nnc(CSc3nncs3)o2)cc1`, -78.9%. Under `Cc1ccc(C)c(N2CCN(S(=O)(=O)c3ccc4c(c3)OCCO4)CC2)c1` stands 16.3%. `CCOc1cccc(-n2nnnc2-c2ccc(OC)cc2)c1`: the inhibition is 61.2% (active). Under `CCOC(=O)C1CCCN(C(=O)c2ccc(CS(=O)(=O)c3ccc(Br)cc3)o2)C1` (stereo not given) stands 25.8%; under `C=CCSC1=C(C#N)C(c2ccccc2Cl)CC(=O)N1` (stereo not given), 14.1%.
